# Data as given in PubChem BioAssay (Tox21).
# Values without a mark were called inactive. A call without a number means that no potency is given here. Calls of active or inactive are those of the source. The call rests on the fitted dose curve; in most records, active means well fitted activation curve with a large enough effect in the repeat runs; inconclusive means weak or mixed curves; inactive means flat fitted curve, though single readings scatter.
# Assay: Caspase-3/7 induction in CHO-K1 cells by small molecules, qHTS assay (AID 1346980); further: nearly all actives have a fitted effect of over 15% in size
# Details: CHO-K1 caspase-3/7 induction, Caspase-Glo luminescence, 17 h; series mostly up to 92.4 µM
# Source text: National Center for Advancing Translational Sciences [NCATS]
# NIH Chemical Genomics Center [NCGC]
# U.S. Environmental Protection Agency [EPA]
# National Institutes of Environmental Health Sciences [NIEHS]
# National Toxicology Program [NTP]
# Apoptosis is a process of programmed cell death and plays a central role in the development of multicellular organisms. It is a highly regulated process and induces cell death by activating caspases, which are the members of cysteine aspartic acid-specific protease (caspase) family. Caspases involved in apoptosis are classified by their mechanism of action as initiator caspases (caspase-2, -8, -9 and -10) and executioner caspases (caspase-3, -6, and -7). Inhibition of apoptosis results in number of cancers, autoimmune diseases, inflammatory diseases and viral infection. To identify small molecule compounds that induce apoptosis, a homogeneous, luminescent Caspase-Glo 3/7 assay was used. Wild type CHO-K1 cells were used to screen Tox21 libraries for identifying caspase-3/7 activity inducers.
# CHO-K1 cells were dispensed at 1,500 per well in 5uL of culture medium into white solid bottom 1536-well plates (Corning Life Sciences, Corning, NY) using a Multidrop Combi (Thermo Scientific, Waltham, MA) dispenser. The assay plates were incubated at 37 C and 5% CO2 for 5hr, and then 23nL of compounds dissolved in DMSO and positive control were transferred using a Pintool station (Wako, San Diego, CA). The assay plates were incubated at 37C and 5% CO2 for 17hr. For caspase-3/7 activity read, 4uL of Caspase-Glo 3/7 reagent (Promega Corporation, Madison, WI) was added to each well of the assay plates using Flying Reagent Dispenser (FRD, Aurora Discovery, San Diego, CA) and incubated the assay plates at room temperature for 30min. The luminescence signal was quantified using a ViewLux plate reader (Perkin Elmer, Shelton, CT).
# Potency means the concentration at half of the fitted maximal effect.
Compound,Potency,caspase-3/7 activation
CCCC(=O)OCC(COC(=O)CCC)OC(=O)CCC,inactive,–
COc1cc(C(C)C)c2c(c1)S(=O)(=O)N(COc1cc(=O)n3cccc(OCCN4CCCCC4)c3n1)C2=O,–,-0.224% [at 19 µM]
C=C1C(C)(C)[C@@]2(Cl)C(Cl)[C@]1(Cl)C(Cl)(Cl)C2(Cl)Cl (stereo not given in full),60 µM (active),–
COc1ccccc1OCCNCC(O)COc1cccc2[nH]c3ccccc3c12 (stereo not given),inactive,–
CC(=O)c1ccccc1N,inactive,–
CC(C(O)c1ccccc1)N(C)CCOC(c1ccccc1)c1ccccc1 (stereo not given),inactive,–
CC(=O)C=O,inactive,–
CNC(=S)NN,inactive,–
O=C1OC(=O)c2cccc3cccc1c23,inactive,–
Clc1cc(Cl)c(-c2c(Cl)c(Cl)cc(Cl)c2Cl)cc1Cl,inactive,–
SCCCCCCCCS,inactive,–
CCCCCCCCCCCCCOP(=O)(O)O,inactive,–
CC1=CCC(=O)O1,inactive,–
CCN(CC)CCNc1ccc(CO)c2sc3ccccc3c(=O)c12,inactive,–
CCN1CCN(c2cc(-c3ccc(F)cc3)c3c(n2)CCCCCC3)CC1,–,1.46% [at 19 µM]
CCc1ccc(C)nc1,inactive,–
CC(C)c1ccc(O)c(C(C)C)c1,inactive,–
C=C[C@](C)(O)CC[C@@H]1[C@@]2(C)CCCC(C)(C)[C@@H]2CC[C@@]1(C)O,inactive,–
O=C(Oc1ccccc1)c1cccc(C(=O)Oc2ccccc2)c1,inactive,–
O=C(Nc1ccc(Cl)c(Cl)c1)c1cc(Cl)cc(Cl)c1O,inactive,–

Compound,Potency,caspase-3/7 activation
OCCCS,inactive,–
COC(=O)NCCC[Si](OC)(OC)OC,inactive,–
C=CC(=O)OCCN(CC)CC,inactive,–
COc1cccc(OC)c1O,inactive,–
Cc1ccc(-n2[nH]c(C)c(N=Nc3cccc(-c4cccc(C(=O)O)c4)c3O)c2=O)cc1C,inactive,–
Cc1cn[nH]c1,inactive,–
NC(=O)c1ccccc1N,inactive,–
O=C(O)CC(=O)O,inactive,–
ClC/C=C\CCl,inactive,–
Brc1ccccc1-c1ccccc1,inactive,–
CC(C)=CCCC(C)O (stereo not given),inactive,–
CCc1c(C(=O)O)c(=O)cnn1-c1ccc(Cl)cc1,inactive,–
C=CC(C)(CCC=C(C)C)OC(=O)/C=C/c1ccccc1 (stereo not given),inactive,–
Cc1cncc(C)c1,inactive,–
O=C1c2c(O)ccc([N+](=O)[O-])c2C(=O)c2c([N+](=O)[O-])ccc(O)c21,inactive,–
Cc1occc1SSc1ccoc1C,inactive,–
CCCCCCCC/C=C\CCCCCCCC(=O)N(C)CC(=O)O,inactive,–
CCCCN(CCCC)CCC(O)c1cc2c(Cl)cc(Cl)cc2c2cc(C(F)(F)F)ccc12 (stereo not given),inactive,–
CSc1c(Cl)c(Cl)c(Cl)c(Cl)c1Cl,inactive,–
O=C(NO)c1ccccc1,inactive,–
